SARS PLpro yeast – inhibitors of SARS-CoV papain-like protease in yeast | hit rate 0.19% among 330,000 | Potency, µM (doses to about 32.9 µM), for inactives: at the highest dose activity, positive = growth rescue, hits mostly activators | S. cerevisiae expressing SARS-CoV PLpro, growth rescue; calls by dose curve; further: potency means the concentration at half of the fitted maximal effect; 0% is about no effect; nearly all actives have a fitted effect of over 55% in size
HCMV inh – human cytomegalovirus inhibition; AID 1259415; HFF cells, HCMV-luciferase reporter, 72 h; stronger effect = lower value; hit rate 4.5% among 410,000; activity change, negative = inhibition, % at 57.5 µM; in the data active means activity change below about -60%; inconclusive means no clear call, values can overlap the other calls; inactive means above about -39%; further: on the % scale 0 is the no-effect control and ±100 the full control effect
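Steps: HFFs plated, 16 h 37C; compounds added; HCMV-luciferase added to MOI 1 PFU/cell; 72 h 37C; OneGlo reagent, 5 min room temperature; luminescence read, normalized to controls.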
LASV entry inh – blocks Lassa virus binding to or entry into cells. Lassa virus pseudotype entry inhibition, cell reporter. Potency, µM (titrated, usually from 37.9 µM), inactives show at the highest dose activity change, negative = inhibition, actives largely listed as inhibitors. AID 540256. hit rate 1.2% among 300,000; calls by dose curve; tested in HEK293 cells; further: potency means the concentration at half of the fitted maximal effect; on the % scale 0 is the no-effect control and ±100 the full control effect; nearly all actives have a fitted effect of over 50% in size
MARV entry inh – inhibitors of Marburg virus binding or cell entry | Marburg virus pseudotyped entry inhibition, cell reporter | Potency, µM (top dose mostly 37.8 µM), without a hit: top-dose activity change, negative = inhibition, actives largely listed as inhibitors | hit rate 1.8% among 300,000; calls by dose curve; tested in HEK293 cells; further: potency means the concentration at half of the fitted maximal effect; on the % scale 0 is the no-effect control and ±100 the full control effect
HCV inhibitor – inhibitors of hepatitis C virus infection | Potency, µM (top dose mostly 41.8 µM), for inactives: top-dose activity change, negative = inhibition, most hits filed as inhibitors | hit rate 3.4% among 340,000 | AID 651820 | Huh7.5.1 HCVcc-Cre infection, luciferase reporter, 44 h; active means well fitted inhibition curve with a large enough effect; inconclusive means small, poorly fitted or top-dose-only effect, or another doubt; inactive means no such curve, though single readings can be large or run the other way; further: potency means the concentration at half of the fitted maximal effect; on the % scale 0 is the no-effect control and ±100 the full control effect
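Compounds are dispensed onto cells plated 4 h earlier at 1,000 per well, with HCVcc-Cre virus (about 0.5 moi) added next. Following 44 h of culture, luminescent signal is measured for 15 sec after 15 min with substrate at room temperature.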
FMDV inh – foot and mouth disease virus antiviral activity; hit rate 1.2% among 410,000; FMDV antiviral cell-based qHTS; Potency, µM (highest dose often 57.9 µM), inactives show top-dose activity change, negative = inhibition, actives largely listed as inhibitors; AID 1159524; calls by dose curve; tested in HEK293T cells; further: read-out not given here; potency means the concentration at half of the fitted maximal effect; on the % scale 0 is the no-effect control and ±100 the full control effect; nearly all actives have a fitted effect of over 45% in size
Numbers without * were called inactive; ? = inconclusive; . = no result given; [ ] = another dose, or the depositor's remark. This is a sample that favours compounds with a hit; in the whole collection about 8% have one here.

SMILES	SARS PLpro yeast	HCMV inh	LASV entry inh	MARV entry inh	HCV inhibitor	FMDV inh
COc1ccc(N2CCC[C@@H]2/C=C/C(=O)OC(C)(C)C)cc1	.	24	.	.	.	.
O=S(=O)(Cc1ccccc1)Oc1ccccc1	3%	-63*	23%[46.1 µM]	27%[46.1 µM]	11%	-2%
Cn1c(SCC(=O)N2CCN(c3ccccc3)CC2)nnc1-c1ccccc1	0%	-31	-1%	-28%	?	?
O=C(NN=Cc1cccc(O)c1O)c1ccccc1	.	-94*	.	.	.	12%
Cc1ccc(S(=O)(=O)c2nnn3c2nc(N2CCOCC2)c2ccccc23)cc1	5%	9	.	.	11µM*	-4%
CCN(CC)CC(=O)Nc1sc2c(c1C(=O)c1ccccc1OC)CCC2	0%	-13	11µM*	?	?	0%
COc1ccccc1CN1CCOc2ccc(C(C)(O)COc3ccccc3)cc2C1 (centres undefined)	.	.	.	.	.	-6%
O=C(NCc1ccc(Cl)c(Cl)c1)O[C@H]1CC[C@@]23CCCN2C(=O)CCC[C@H]3[C@H]1Cc1ccccc1	.	-5	.	.	.	.
O=C1C=CC(=O)C(CNc2ccc(C(=O)OCc3ccccc3)cc2)=C1	.	-23	11µM*	?	10µM*	0%
Cc1cccc(C2c3[nH]c4ccccc4c3CCN2C(=O)c2nn(C)c(=O)c3ccccc23)n1 (centres undefined)	0%	85	11µM*	?	?	?
Clc1ccc(SCNc2ccccc2Cl)cc1	-1%	-25	.	.	-1%	-22%
COc1cc(C2Oc3cc(C4Oc5cc(O)cc(O)c5C(=O)C4O)ccc3OC2CO)ccc1O (centres undefined)	22%	-67*	7%	11%	?	?
COc1ccc(-c2nc(CN3CCN(c4ccccc4OC)CC3)c(C)o2)cc1	0%	?	-23%	?	?	28µM*
COc1ccc(NC(=O)CN2CCCC2c2cccs2)cc1S(=O)(=O)N1CCCCC1 (centres undefined)	-12%	?	.	.	?	40µM*
COc1ccc(C(=O)Nc2ccc3ccccc3c2)cc1	1%	0	.	.	-11%	-50%
N#Cc1cc(Oc2ccccc2)c(-n2nnc3ccccc32)cc1C#N	-15%	20	-7%	-6%	10%	-5%
N#CC1(C#N)COC23CCCCC2C1(C#N)C(=N)O3 (centres undefined)	15%	168	22%	22%	-19%	-6%
CCN(CC)c1ccc(NC(=O)c2cnn(-c3ccccc3)c2-n2cccc2)c(C)c1	.	?	5%[46.1 µM]	?	.	?
Cc1nn(CC(O)CN2c3ccccc3Sc3ccccc32)c(C)c1Br (centres undefined)	-32%	-13	?	11µM*	?	?
COc1cc(CNc2ccc3[nH]c(=O)[nH]c3c2)ccc1OCc1ccccc1F	-1%	?	-10%[46.1 µM]	?	?	-15%
COc1ccc(C(=O)c2c(N)sc3c2CCN(C(=O)OC(C)(C)C)C3)cc1	0%	-84*	?	?	?	?
O=C(Nc1ccccc1)c1ccc2c(c1)CCN2S(=O)(=O)c1ccccc1	-5%	10	.	.	?	7%
COC(=O)C1CCCCN1C(=O)c1cc(COc2cccc3cnccc23)on1 (centres undefined)	-9%	-92*	.	.	.	.
COc1ccc(/C=N/NC(=O)CCn2c3ccccc3c3ccccc32)cc1O	-14%	17	?	?	6.3µM*	.
O=c1c(N2CCN(c3cccc(Cl)c3)CC2)csc2ccccc12	.	2	1%[46.1 µM]	.	.	-20%
SMILES	SARS PLpro yeast	HCMV inh	LASV entry inh	MARV entry inh	HCV inhibitor	FMDV inh
O=C(O)c1cc(NCc2cc(O)ccc2O)ccc1O	.	.	.	.	.	-6%
CCOC(=O)Nc1ccc2c(c1)N(C(=O)CN1CCN(C)CC1)c1ccccc1CC2	7%	6	.	.	-8%	-4%
Cc1ccnc(Nc2nc(-c3ccc(F)cc3)cs2)c1	-4%	33	?	?	?	-93%
COc1ccccc1C(=O)Nc1ccc(S(=O)(=O)N2CCc3ccccc32)cc1	3%	-29	-28%	?	-34%	.
O=C(N[C@H]1CC[C@H](CCNS(=O)(=O)c2ccc(Cl)cc2)O[C@@H]1CO)c1cccc(F)c1	.	-101*	.	.	.	?
O=[N+]([O-])c1ccc(NC(=S)NCc2ccc(F)cc2)cc1	-23%	-99*	?	?	?	-6%
Clc1ccc(-c2cn3ccccc3n2)cc1	-30%	87	.	.	-5%	-5%
O=C(Nc1ccc(C(F)(F)F)cc1)c1cc(S(=O)(=O)NC2CCCCCC2)ccc1F	.	-78*	-4%[46.1 µM]	.	.	-2%
CC(C)c1ccc2c(c1)CC[C@H]1[C@](C)(CN)CCC[C@]21C	.	-98*	.	.	?	?
COc1ccc(C(=O)C(C)OC(=O)c2cccc(S(=O)(=O)Nc3cc(Cl)c(OC)cc3OC)c2)cc1 (centres undefined)	9%	.	?	7.1µM*	?	19%
COc1cccc(/C=N/NC(=S)Nc2cccc(C(=O)O)c2)c1O	9%	52	5.8µM*	5.8µM*	12%	?
Cc1ccc(N=C2NC(=O)/C(=C/c3cn(C)c4ccccc34)S2)cc1C	17%	?	0.1µM*	?	13µM*	0%
Cc1cccc(NC(=S)/N=C(\N)Nc2nc(C)c3cc(C)ccc3n2)c1	-4%	13	-15%	?	?	6%
COc1ccc(-n2ccnc(NCc3ccc(Cl)cc3)c2=O)cc1	.	-35	5%[46.1 µM]	.	.	?
CCOC(=O)c1cc(S(=O)(=O)N2CCN(c3cccc(OC)c3)CC2)[nH]n1	.	-10	-6%[46.1 µM]	.	.	-8%
CCCC(O)(CCC)C(=O)NN(C(=O)CCl)c1ccccc1	-16%	-81*	?	?	?	?
COc1ccc(CNc2ncnc3ccc(-c4ccccc4OC)cc23)c(OC)c1	.	.	.	.	.	-20%
COc1ccc2nc(NC(=O)c3ccc(F)cc3)sc2c1	-3%	29	-1%[46.1 µM]	?	-25%	17%
CCOC(=O)N1CCc2c(sc(NCc3cccc(F)c3)c2C(=O)Nc2ccc(OC)cc2)C1	.	-19	?	.	.	-5%
NC(=O)c1ccsc1NC(=O)COC(=O)Cc1cccc2ccccc12	-37%	-26	-28%	7.1µM*	?	32µM*

Screening results (PubChem BioAssay)
